Bioassay records from PubChem BioAssay.
HP1b chromo inh: inhibitors of HP1-beta chromodomain binding to methylated histone tails; P83916; AlphaScreen HP1-beta / biotin-H3K9me3 peptide binding; Potency, µM (doses to about 114 µM), for inactives: at the highest dose activity change, negative = inhibition, hits mostly inhibitors; actives 0.56% (n = 390,000); AID 540317; also: nearly all actives have a fitted effect of over 70% in size
Target sequence (P83916 whole entry, looked up): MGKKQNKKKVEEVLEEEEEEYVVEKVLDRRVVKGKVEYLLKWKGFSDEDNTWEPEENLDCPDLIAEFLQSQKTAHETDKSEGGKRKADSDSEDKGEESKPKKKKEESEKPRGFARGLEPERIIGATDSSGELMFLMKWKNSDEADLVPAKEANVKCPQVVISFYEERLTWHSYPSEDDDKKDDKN
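AlphaScreen: HP1-beta (50 nM) preformed 30 min with biotin-H3(1-18)K9me3 peptide (50 nM) in PBS pH 7.4, 0.01% Tween-20. Compound added for 30 min at RT, then streptavidin donor/nickel chelate acceptor beads (10 ug/mL) for 30 min.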
G9a inh: inhibitors of human histone lysine methyltransferase G9a; Q96KQ7; G9a H3K9 monomethylation, AlphaScreen, 2 h; Potency, µM (series often up to 102 µM), without a hit: top-dose activity, negative = inhibition, usual class: inhibitors; actives 8.8% (n = 350,000); AID 504332; also: % is scaled to controls: 0 for no effect and ±100 for the full control effect; nearly all actives have a fitted effect of over 75% in size
Target sequence (Q96KQ7 913-1193 limits assumed): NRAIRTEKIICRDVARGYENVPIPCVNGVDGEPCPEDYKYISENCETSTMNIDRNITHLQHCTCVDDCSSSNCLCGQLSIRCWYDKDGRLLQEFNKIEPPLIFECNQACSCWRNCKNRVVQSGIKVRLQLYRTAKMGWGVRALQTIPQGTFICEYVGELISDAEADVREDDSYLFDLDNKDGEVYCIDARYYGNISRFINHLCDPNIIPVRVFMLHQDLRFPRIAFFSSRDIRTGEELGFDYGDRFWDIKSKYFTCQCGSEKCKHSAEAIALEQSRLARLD
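Chemiluminescent proximity detection of H3K9 monomethylation, read after 10 min bead incubation in the dark. Reaction: 20 nM G9a, 500 nM biotin-H3K9 peptide, 20 uM SAM cofactor, 2 h, room temperature, following 15 min enzyme-compound preincubation.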
Sfp PPTase inh: inhibitors of Bacillus subtilis Sfp phosphopantetheinyl transferase; Q9F4F7; Biochemical Sfp PPTase activity, qHTS; Potency, µM, for the others: largest response in the series, negative = inhibition, most hits filed as inhibitors; actives 3.5% (n = 310,000);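 also: the enzyme is Sfp with the accession as filed and its product quenches rhodamine fluorescence; 0% = enzyme reaction without inhibitor and -100% = no enzyme wells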
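After 15 min at room temperature with compound, 15 nM Sfp received 5 uM rhodamine-CoA plus 12.5 uM BHQ-2-ybbR (50 mM Hepes pH 7.6, 10 mM MgCl2). Rate came from the fluorescence difference over 30 min, ex 525/em 598 nm.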
JMJD2A Tudor inh: inhibitors of human JMJD2A Tudor domain; AlphaScreen JMJD2A-Tudor / H3K4me3 peptide binding; AID 504339; O75164; Potency, µM (series often up to 114 µM), for inactives: at the highest dose activity change, negative = inhibition, hits mostly inhibitors; actives 4.4% (n = 390,000); also: % is scaled to controls: 0 for no effect and ±100 for the full control effect; nearly all actives have a fitted effect of over 50% in size
L3MBTL1 block: L3MBTL1 (human) inhibition | Potency, µM (titrated, usually from 57.1 µM), inactives show top-dose activity, negative = inhibition, most hits filed as inhibitors | Q9Y468 | actives 0.66% (n = 230,000) | AlphaScreen L3MBTL1–H3K9me1 peptide binding; also: % is scaled to controls: 0 for no effect and ±100 for the full control effect; nearly all actives have a fitted effect of over 60% in size
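Displacement of a biotinylated histone H3(1-15) peptide monomethylated at Lys9 (75 nM) from L3MBTL1 (50 nM) was measured by AlphaScreen after a 30 min room-temperature compound incubation; cefsulodin titration served as intraplate control.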
BAZ2B block: BAZ2B (human) inhibition; Q9UIF8; AlphaScreen BAZ2B-H3K14Ac peptide displacement; Potency, µM (highest dose often 114 µM), for the others: top-dose activity change, negative = inhibition, most hits filed as inhibitors; actives 4.4% (n = 360,000); AID 504333; also: % is scaled to controls: 0 for no effect and ±100 for the full control effect; nearly all actives have a fitted effect of over 60% in size
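AlphaScreen displacement of biotin-H3(5-23)K14Ac peptide (50 nM final) from BAZ2B (50 nM final) in PBS pH 7.4, 0.01% Tween-20; complex preformed 30 min RT, then compounds (top 110 uM) 30 min RT, beads 20 min dark.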
* hit, by the source's call; ? = inconclusive; · = no result given; [ ] = dose if it differs, or a comment. A selection: hits, their analogues and other compounds. The true share with any hit is near 12%. Calls follow the shape of the dose curve; as a rule, active = well fitted curve in the direction sought with a large enough effect; inconclusive = small, poorly fitted or top-dose-only effect, or another doubt; inactive = no such curve, though single readings can be large; an effect the other way counts as inactive or inconclusive. Potency is read from the fitted curve at half-maximal effect.

SMILES	HP1b chromo inh	G9a inh	Sfp PPTase inh	JMJD2A Tudor inh	L3MBTL1 block	BAZ2B block
N#Cc1ccc(CS(=O)(=O)c2nc3ccccc3s2)cc1	·	·	14%	·	·	·
COc1ccc(C)cc1NC(=O)N1CCC(CN2CCOCC2)CC1	57%	-3%[59 µM]	·	-16%	·	5%
CCN(CC)c1ccc(/C=N/N2CCN(c3ccccn3)CC2)cc1	-3%	56µM*	18%	-14%	-3%	-6%
COc1ccc(Cl)cc1-c1n[nH]c(=S)o1	29%	?	-1%	-29%	3%	-5%
COc1cccc(NS(=O)(=O)c2ccc3c(c2)N(C)C(=O)CC(=O)N3C)c1	22%	?	·	-7%	·	-1%
Fc1ccc(-c2csc3ncnc(Nc4ccc(N5CCOCC5)cc4)c23)cc1	-24%	32%[0.501 µM]	0%	?	-24%	40µM*
CC(=O)OCC(NC(=O)C1CCCN1C(=O)OC(C)(C)C)C1OC(n2ccc(=O)[nH]c2=O)C(OC(C)=O)C1OC(C)=O (stereo unspecified)	6%	·	1%	-9%	·	·
COc1ccc(/C=N/N=C2/NC(=O)C(CC(=O)O)S2)cc1OCc1ccccc1Cl (stereo unspecified)	-13%	-13%	12%	?	?	50µM*
CCC(C)NC(=O)CCCN1C(=O)CCn2nc(-c3cccn3C)cc21 (stereo unspecified)	3%[57 µM]	-20%[59 µM]	·	-20%	·	-26%
O=C(O)CCCCCN1C(=O)/C(=C\c2ccncc2)SC1=S	15%	10%[59 µM]	-8%	-15%	7%	2%
Cc1[nH]c2ccc(-c3n[nH]c(=S)n3-c3ccc(Br)cc3)cc2c1C	30%	-1%	13%	-17%	3%	?
CC(C)(C)c1ccc(OCC(=O)NNC(=O)CCc2ccccc2)cc1	39%	-48%	20%	-11%	-1%	-4%
Cc1ccc(S(=O)(=O)N2CC(=NO)C2)cc1	36%	45µM*	4%	-6%	0%	-4%
COc1ccc(N2CCN(CC(=O)c3ccc(O)c(C)c3O)CC2)cc1	-6%[57 µM]	40µM*	4%	?	·	?
O=C(CCN1C(=O)c2ccccc2C1=O)C1=NN[C@@H]2C(=O)N(c3ccc4c(c3)OCCO4)C(=O)[C@H]12	24%	?	14%	-6%	-7%	-17%
CC(C)c1ccccc1NC(=O)CCc1nc2ccccc2s1	17%	20µM*	?	-20%	-2%	-13%
COc1ccc(Cn2c(=O)c3oc4ccccc4c3n(CC(=O)Nc3c(C)cccc3C)c2=O)cc1	35%	-2%[59 µM]	·	-1%	·	-2%
CCOc1ccc(Nc2nc(Cc3nnc(SCC(=O)N(CC)CC)n3C)cs2)cc1	26%	-6%[59 µM]	32µM*	-15%[57.1 µM]	-3%	?
O=C(O)Cc1ccc(N=Cc2c(O)ccc3ccccc23)cc1	-9%	1.6µM*	2%	-26%	-15%	-29%
CC(=O)[C@@H]1[C@@H](C(=O)c2ccc(C)cc2)[C@]2(C(=O)Nc3ccccc32)[C@H]2C=Cc3cc(F)ccc3N12	-36%	?	4µM*	?	-3%	?
COc1ccccc1OCC(=O)Nc1ccc2c(c1)n(C)c(=O)n2C	29%	?	-3%	-6%	·	56µM*
Cn1c(=O)c(-c2cc(=O)[nH][nH]2)c(O)c2ccccc21	8%	-28%	22%	35µM*	-14%	56µM*
Cc1coc2c(C)c3oc(=O)c(CCC(=O)N4CCCCC4)c(C)c3cc12	16%	0%[59 µM]	·	-26%	·	-15%
Cc1nc2cnc(N3CCNCC3)nc2n(CCC#N)c1=O	·	-6%[12.7 µM]	36%	·	·	·
O=C(c1cccc(S(=O)(=O)N2CCc3ccccc3C2)c1)N1CCN(c2ccc(O)cc2)CC1	?	2.5µM*	-33%	?	-9%	?
FC(F)(F)c1cnc(NNC(=S)Nc2ccccc2Cl)c(Cl)c1	-19%	40µM*	3%	-27%	11%	7%
